ssDAF12 agonist = activators of S. stercoralis DAF-12 nuclear receptor; 370,000 compounds, 1% hits; HEK293 ssDAF-12/GRIP1 lit1-tk-luc reporter, luminescence; % of 3 µM dafachronic acid response; activation, % at 6.8 µM;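 active means activation above the mean over all tested compounds plus 3 SD, cut at about 0.9% in these data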;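 further: 0% = DMSO-only wells and 100% = 3 µM delta7-dafachronic acid wells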
hcDAF-12 act = activators of H. contortus DAF-12 nuclear receptor | HEK293 hcDAF-12 lit1-tk-luc reporter, luminescence; 0% DMSO, 100% Δ7-dafachronic acid | activation, % at 6.8 µM | 370,000 compounds, 1.4% hits | AID 652067;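 active means activation above the mean of all tested compounds plus 3 SD, cut at about 5.5% in these data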;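 further: 100% = response to 3 µM Δ7-dafachronic acid high control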
hgDAF-12 ag = activates the H. glycines DAF-12 receptor ligand-binding domain; HEK293 GAL4-hgDAF12 UAS-luciferase reporter, agonist luminescence; normalized to butyrate control; activation, % at 6.8 µM; 370,000 compounds, 1.8% hits; AID 687014;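 active means activation above a cutoff set at the mean of all screened compounds plus 3 SD, cut at about 10% in these data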;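 further: 0% = DMSO wells and 100% = sodium butyrate wells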
DAX1 inh-1 = inhibitors of human orphan nuclear receptor DAX1 (NR0B1) | P51843 | HEK293 Gal4-DAX1 luciferase reporter, luminescence | inhibition, % at 6.75 µM | 340,000 compounds, 0.99% hits | AID 504766;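 active means inhibition above the mean over all tested compounds plus 3 SD, cut at about 4.2% in these data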;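 further: 0% = DAX1-transfected cells with DMSO and 100% = empty-vector control cells with DMSO; inhibition shows as a rise in luminescence from relieved DAX1 repression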
Target sequence (P51843 207-470 limits assumed): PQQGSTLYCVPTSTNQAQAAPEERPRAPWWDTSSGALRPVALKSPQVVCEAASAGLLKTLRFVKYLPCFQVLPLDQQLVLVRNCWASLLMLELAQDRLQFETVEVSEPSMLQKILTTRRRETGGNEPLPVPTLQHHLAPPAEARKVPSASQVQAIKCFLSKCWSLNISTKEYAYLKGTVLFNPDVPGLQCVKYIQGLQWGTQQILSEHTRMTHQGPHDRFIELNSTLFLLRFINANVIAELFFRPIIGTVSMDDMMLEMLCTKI
DAX1 inh-2 = inhibitors of DAX1 repression of SF-1 activated StAR promoter; HEK293T StAR-luciferase reporter, SF-1/DAX-1 repression relief; inhibition, % at 6.8 µM; 370,000 compounds, 1.1% hits;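 active means inhibition above the mean over all tested compounds plus 3 SD, cut at about 3.6% in these data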;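 further: 0% = DAX-1 cells with DMSO and 100% = cells lacking DAX-1 with DMSO; higher inhibition means more luminescence from relief of DAX-1 repression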
* = called active by the depositor. Sampled rows, rich in hits. Any-hit rate of the full collection: about 4.1%.

How did COC(=O)[C@]12C[C@H](CC(=O)NCC34CC5CC(CC(C5)C3)C4)C(=O)N(CCc3ccc(OC)c(OC)c3)C1=C[C@H](COCc1ccccc1)O[C@@H]2C do in these assays?
ssDAF12 agonist: -1.4; hcDAF-12 act: -3.6; hgDAF-12 ag: 1.1; DAX1 inh-2: -1.1

How did CC1=C(C(=O)N(C)C)CC(CC(=O)NC2CCCCC2)C(=O)N1CCC1=CCCCC1 (centres undefined) do in these assays?
ssDAF12 agonist: -0.7; hcDAF-12 act: 0.3; hgDAF-12 ag: 5.5; DAX1 inh-1: 1.2; DAX1 inh-2: 2.5

Results for COC(=O)c1sccc1NC(=O)Nc1ccc(Cl)c(Cl)c1 ?
ssDAF12 agonist: -0.2; hcDAF-12 act: 4.4; hgDAF-12 ag: 11.0*; DAX1 inh-1: 3.9; DAX1 inh-2: 1.1

What do the screens show for `CN(Cc1ccccc1)Cc1c(O)ccc2ccccc12`?
ssDAF12 agonist: -1.0; hcDAF-12 act: 1.1; hgDAF-12 ag: -0.5; DAX1 inh-1: 1.5; DAX1 inh-2: 0.5

How did CCCC(=O)Nc1cc(Cl)ccc1C do in these assays?
ssDAF12 agonist: -1.8; hcDAF-12 act: 0.6; hgDAF-12 ag: -0.1; DAX1 inh-1: 6.5*; DAX1 inh-2: 0.0

How did COc1ccccc1C(=O)NNC(=O)C(=O)Nc1ccc(C)cc1 do in these assays?
ssDAF12 agonist: 0.6; hcDAF-12 act: 3.8; hgDAF-12 ag: 2.8; DAX1 inh-1: 0.1; DAX1 inh-2: 0.4

What do the screens show for `O=C(c1ccc([N+](=O)[O-])cc1)N1CCSC1c1ccccc1Cl` (centres undefined)?
ssDAF12 agonist: -1.8; hcDAF-12 act: 1.4; hgDAF-12 ag: -1.0; DAX1 inh-1: 0.9; DAX1 inh-2: 0.9

How did CCCCc1nc2cc(C(=O)NC(C)c3cnn(C)c3)ccc2o1 (centres undefined) do in these assays?
ssDAF12 agonist: -0.9; hcDAF-12 act: 2.2; hgDAF-12 ag: 7.5; DAX1 inh-1: 0.9; DAX1 inh-2: 3.8*

What do the screens show for `O=C(/C=C/c1ccc([N+](=O)[O-])cc1)N1CCN(c2ccccc2F)CC1`?
ssDAF12 agonist: -1.2; hcDAF-12 act: 0.1; hgDAF-12 ag: 3.0; DAX1 inh-1: 5.2*; DAX1 inh-2: 0.7

What do the screens show for `COc1ccc(-c2cc(CS(=O)(=O)c3ccccc3)on2)cc1`?
ssDAF12 agonist: -0.5; hcDAF-12 act: 1.4; hgDAF-12 ag: 13.2*; DAX1 inh-1: 4.5*; DAX1 inh-2: 3.4

What do the screens show for `CCOc1ccccc1C(=O)N1CCC(Oc2cccnc2)CC1`?
ssDAF12 agonist: -1.4; hcDAF-12 act: -0.1; hgDAF-12 ag: 0.0; DAX1 inh-2: -0.1

What do the screens show for `Cc1sc2nc(CSC(C)C(=O)Nc3ccccn3)[nH]c(=O)c2c1C` (centres undefined)?
ssDAF12 agonist: -1.1; hcDAF-12 act: 1.9; hgDAF-12 ag: 3.6; DAX1 inh-1: 0.5; DAX1 inh-2: 4.0*

What do the screens show for `CCOC(=O)c1ccc(N=Cc2nc(-c3ccccc3)oc2OC(C)=O)cc1`?
ssDAF12 agonist: -1.2; hcDAF-12 act: -0.3; hgDAF-12 ag: 1.8; DAX1 inh-1: 1.7; DAX1 inh-2: 0.0

What do the screens show for `O=C(CCc1ccccc1)N[C@H]1[C@H](OCc2ccccc2)CCC[C@@]12C(=O)N(Cc1ccccc1)c1ccccc12`?
ssDAF12 agonist: -0.6; hcDAF-12 act: -0.5; hgDAF-12 ag: -2.8; DAX1 inh-2: -1.0

What do the screens show for `COc1ccc(Cl)cc1C(=O)Nc1ccncc1`?
ssDAF12 agonist: -1.4; hcDAF-12 act: -1.8; hgDAF-12 ag: 3.2; DAX1 inh-1: -1.9; DAX1 inh-2: 0.1

Results for O=c1oc2ccccc2cc1-c1nnc(NCc2ccco2)s1 ?
ssDAF12 agonist: 0.3; hcDAF-12 act: 5.1; hgDAF-12 ag: 11.8*; DAX1 inh-1: 2.0; DAX1 inh-2: 3.9*

How did CN(C)c1ccc(CN(C(=O)c2cc3ccccc3oc2=O)C2CCS(=O)(=O)C2)cc1 (centres undefined) do in these assays?
ssDAF12 agonist: -0.1; hcDAF-12 act: 2.3; hgDAF-12 ag: 6.7; DAX1 inh-1: 1.4; DAX1 inh-2: 5.2*

How did O=S(=O)(c1ccc(Br)cc1)N1CCN=C1SCc1cccnc1 do in these assays?
ssDAF12 agonist: -1.5; hcDAF-12 act: -0.6; hgDAF-12 ag: -1.6; DAX1 inh-1: -0.2; DAX1 inh-2: 0.1

Results for CCCC1CCC2(CC1)CCC2OC(=S)NCc1cccc(OC)c1 (centres undefined) ?
ssDAF12 agonist: -0.1; hcDAF-12 act: -0.6; hgDAF-12 ag: 3.5

How did COc1cc2c(cc1NC(=O)c1ccco1)CCCC2 do in these assays?
ssDAF12 agonist: -0.4; hcDAF-12 act: 5.7*; hgDAF-12 ag: 6.5; DAX1 inh-1: 1.8; DAX1 inh-2: 1.0

Results for CCC(NC(=O)c1cccc2c1C(=O)N(Cc1cccnc1)C2)c1ccccc1 (centres undefined) ?
ssDAF12 agonist: -1.9; hcDAF-12 act: -1.5; hgDAF-12 ag: -1.7; DAX1 inh-2: -0.9

Results for CN(C(=O)c1ccco1)c1nc(-c2ccccc2)cs1 ?
ssDAF12 agonist: 0.5; hcDAF-12 act: 5.9*; hgDAF-12 ag: 11.2*; DAX1 inh-1: 2.9; DAX1 inh-2: 3.7*

How did C[C@H]1[C@@H](OC(=O)NCc2cccc(Cl)c2)CC[C@@]23CCCN2C(=O)CCC[C@@H]13 do in these assays?
ssDAF12 agonist: -1.2; hcDAF-12 act: -2.6; hgDAF-12 ag: -0.4

Results for O=C(c1ccccc1)N(CCCn1ccnc1)C(c1ccccc1)c1nc2ccccc2[nH]1 (centres undefined) ?
ssDAF12 agonist: -0.9; hcDAF-12 act: 4.3; hgDAF-12 ag: 3.9; DAX1 inh-2: 3.6*

How did O=C(O)Cc1sc(Nc2ccc(F)cc2)nc1-c1cccs1 do in these assays?
ssDAF12 agonist: -0.2; hcDAF-12 act: 3.4; hgDAF-12 ag: 14.6*; DAX1 inh-1: 2.6; DAX1 inh-2: 1.6

What do the screens show for `CCOC(=O)C1(Cc2cccc(OC)c2)CCCN(C(=O)CNC(C)=O)C1` (centres undefined)?
ssDAF12 agonist: 0.3; hcDAF-12 act: 2.7; hgDAF-12 ag: 12.7*; DAX1 inh-1: 2.0; DAX1 inh-2: 1.1

What do the screens show for `CCN1CCN(Cc2ccc(OCc3ccccc3)cc2)CC1`?
ssDAF12 agonist: -1.2; hcDAF-12 act: 3.2; hgDAF-12 ag: 12.7*; DAX1 inh-1: 1.8; DAX1 inh-2: 1.8

Results for O=C(Nc1ccc(F)cc1)Nc1c(-c2ccc(C(F)(F)F)cc2)nc2ncccn12 ?
ssDAF12 agonist: -0.8; hcDAF-12 act: 0.1; hgDAF-12 ag: 4.9; DAX1 inh-2: -0.4

Results for Cc1cc(C)nc(NS(=O)(=O)c2ccc(Br)s2)c1 ?
ssDAF12 agonist: -1.1; hcDAF-12 act: -0.4; hgDAF-12 ag: -2.4; DAX1 inh-1: 0.7; DAX1 inh-2: -0.6

How did COC(=O)[C@@]12CCCCC3=C1N(CCC3)C(=O)[C@H]2CC(=O)N1CCC(c2ccccc2)CC1 do in these assays?
ssDAF12 agonist: -1.8; hcDAF-12 act: -0.7; hgDAF-12 ag: 0.4; DAX1 inh-2: -0.8

How did COc1ccc(/C=N/NC(=O)c2cccc(Br)c2)cc1CN1CCOCC1 do in these assays?
ssDAF12 agonist: -1.3; hcDAF-12 act: -1.6; hgDAF-12 ag: 0.7; DAX1 inh-1: 1.1; DAX1 inh-2: 0.1

Screening results: PubChem, The Scripps Research Institute Molecular Screening Center
